Bioassay records (PubChem)
The full list was thinned out, with hits kept by preference.
Pf Dd2 inh – inhibitors of Plasmodium falciparum Dd2 growth. Potency, µM (top dose mostly 28.9 µM), inactives show top-dose activity, negative = inhibition, most hits filed as inhibitors. P. falciparum Dd2 growth, SYBR Green, 72 h. actives 4.3% (n = 120,000); active means well fitted inhibition curve with a large enough effect;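 further: plate controls were DMSO vehicle for no effect and reference drug for full effect; nearly all actives have a fitted effect of over 65% in size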
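Infected erythrocytes (Dd2, 0.3% parasitemia, 2.5% hematocrit final) are added to compound in RPMI-1640/Albumax II medium, grown 72 h at 37C in low oxygen, then lysed with saponin/Triton-X containing SYBR Green and read by fluorescence.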
* marks the source's active call; other numbers are inactive results; i = inactive; [ ] = dose if it differs, or a comment. Potency means the concentration at half of the fitted maximal effect.

SMILES	Pf Dd2 inh
CCOC(=O)C1(Cc2cccc(C(F)(F)F)c2)CCN(Cc2cc(C(C)C)n[nH]2)CC1	7.1µM*
CCOc1ccc(NC(=O)Cn2c(C)cc3nc4n(c(=O)c32)CCCCC4)cc1	-12%
COCCNC(=O)[C@@H]1C[C@H](Oc2ccccc2)CN1C(=O)c1n[nH]c(=O)c2ccccc12	-6%
O=C(COc1cccc(-c2nnc3n2CCCC3)c1)NCc1ccccc1	i
COc1ccccc1OCCNC(=O)CCC[C@H]1NC[C@@H]2C[C@H]1CN(Cc1ccccc1)C2	-31%
COc1ccc(C(=O)N2CCCC3(CC(c4ccccn4)=NO3)C2)cc1 (stereo not given)	9%
CC(C)(C)CC(=O)N1CCC(O)(c2csc(CN3CCc4ccccc4C3)n2)CC1	-26%[44.1 µM]
COCCN1C(=O)CS(=O)(=O)C12CCN(C(=O)c1cc(Cl)ccc1OC)CC2	-11%
COc1nccc(N2CCC(CC(=O)N3CCN(CCC#N)CC3)CC2)n1	-14%
Cc1oc2c(c1C(=O)N1CCN(c3ccccc3)CC1)CN(Cc1ccccc1)CC2	5µM*
COCCOC1CCOC2(CCN(C(=O)C3(c4ccccc4)CC3)CC2)C1 (stereo not given)	i
COc1cccc(-c2noc(CC3CCN(C(=O)c4ccc(N(C)C)cc4)CC3)n2)c1	5µM*
O=C(c1ccccc1)N1CC2(C1)C(=O)Nc1ccccc12	27%[44.1 µM]
CCCn1c(C)cnc1CC1CCN(C(=O)c2ccc(OC)cc2OC)CC1	i
Cc1nc2scc(CC(=O)NCCC(C)C)n2c(=O)c1-c1cc(C)n(-c2ccc(F)cc2)n1	i
CC(C)(C)CC(=O)NC[C@H]1OC[C@@H](NC2CCCC2)[C@@H]1O	i
O=C1CC2CCN(C(=O)c3ccc4c(c3)OCO4)CC2CCN1 (stereo not given)	2%
O=C1CCN(C(=O)C2CCN(C(=O)C3CCOC3)CC2)CCCCCCN1 (stereo not given)	10%
COc1cccc(C(=O)N2CCC(N3C[C@H](O)C[C@H]3C(=O)N3CCN(C(C)C)CC3)CC2)c1	5%
Cc1cc(-c2ccc(C)c(S(=O)(=O)NC3CCCCC3)c2)on1	i
CC(C)C(=O)N1CCC(NCCOc2ccccc2Cl)CC1	-3%
O=c1c2ccccc2nc2sc(Nc3cccc(C(F)(F)F)c3)nn12	-11%
Cn1nc(C2CCN(C(=O)c3ccc(C(F)(F)F)cc3)CC2)[nH]c1=O	-13%
COc1ccc(NC(C)(C)C(=O)N2CCC3(CCN(C)CC3)C2)cc1	i
CC(C)CCN1CC2(CCCN(C(=O)CCn3cnnc3)C2)CCC1=O (stereo not given)	-7%
SMILES	Pf Dd2 inh
Cn1nc(C2CCNCC2)n(Cc2ccccc2)c1=O	20%
CN(CC1(CO)CC1)c1nccc(CCC(F)(F)F)n1	3%
COc1ccc(-c2noc(-c3cccn3CC(=O)Nc3ccc(N(C)C)cc3)n2)cc1F	0%
O=C(CSc1nc(-c2ccccc2)no1)N1CCN(c2ccccc2)CC1	10µM*
COCCNc1ncccc1-c1noc([C@@H]2CCCN2C2CCN(C)CC2)n1	-9%[44.1 µM]
CCCN1CCN(C(=O)c2cc(CN(C)Cc3ccccc3)on2)CC1	-14%
CN(Cc1ccc(-c2ccccc2)cc1)Cc1cccnc1	4µM*
Cc1ccc(C)c(Cn2c3ccccc3c3cnn(CC(=O)NCC(C)c4ccccc4)c(=O)c32)c1 (stereo not given)	18%
O=C1CCN(C(=O)c2ccccn2)CCCC(c2nc(-c3ccccc3)no2)CCN1 (stereo not given)	-24%
CC1=C[C@@H](CNC(=O)CCC(=O)O)[C@H](C(C)C)C[C@H]1Cc1nc2ccc(F)cc2[nH]1	-17%[44.1 µM]
Cc1cccc(NC(=O)Cn2ccn3nc(-c4ccc(F)cc4)c(CO)c3c2=O)c1C	-8%
Cc1ccc(-n2nc(C(=O)N3CCN(c4cc(Cl)ccc4C)CC3)c(=O)n(C)c2=O)cc1	10µM*
CN1CC(=O)N(c2ccccc2F)Cc2c(NCc3ccccc3)ncnc21	3%
O=C(c1ccccc1Cl)N1CCCN(c2nc3ncccc3o2)CC1	6%
O=C(c1ccoc1)N1CCC(N2C(=O)C3(CCCCC3)C2c2ccncc2)CC1 (stereo not given)	-17%
COc1ccc(-c2nc3scc(CCNC(=O)c4cccc(Br)c4)n3n2)cc1	1µM*
CCc1nc2c(c(-c3ccc(OC)cc3)n1)CN([S+](=O)([O-])c1cccc(OC)c1)CC2	-24%
COc1cccc(NC(=O)CCC2CCN(C(=O)c3ccccc3)CC2)c1	-25%
CCOC(=O)c1cnc2c(ccc3ccccc32)c1Nc1ccccc1OCC	30%
Cc1ccc2c(c1)nc1n2[C@@H](CNC2CCN(C)CC2)COC1	i
COc1ccc(-c2cn3c(n2)sc2cc(C(=O)Nc4cccc(OC)c4)ccc23)cc1	-4%
COc1ccc(C(=O)N2CCOCC3(CN(Cc4cccc(C#N)c4)C3)C2)cc1OC	i
COC1CCCN(Cc2cn(-c3ccc(F)cc3)nc2-c2ccccc2Cl)C1 (stereo not given)	13µM*
COc1ccc(C(=O)N2CCN(C(=O)c3nnn4c3COC(c3ccc(F)cc3)C4)CC2)cc1 (stereo not given)	0%
Cc1cc(C)cc(C(=O)N2CCCC(n3cc(-c4nc(C(C)C)no4)nn3)C2)c1 (stereo not given)	136%
SMILES	Pf Dd2 inh
CCc1nc2c(=O)n(CC(=O)NCCC3=CCCCC3)nc(C)c2s1	i
COc1ccccc1CN1CCc2nc(C(=O)Nc3ccccc3)oc2CC1	11µM*
Cc1ccc(NC(=O)Cn2ccn3nc(-c4ccc(F)cc4)c(CO)c3c2=O)cc1F	58%
CC(C)c1nc2c(NC(=O)COc3ccccc3)cccn2n1	i
c1ccc(COc2ccc(CN3CCSCC3)cc2)nc1	-1%
COc1ccc(Cn2c(SCc3ccc(C(=O)NCc4cccs4)cc3)nc3ccncc32)cc1	7.9µM*
Cc1nn2c(c1-c1ccccc1-c1ccccc1)N(C(=O)c1cccnc1)CCC2	i
O=C(Nc1cc(F)c(F)c(F)c1)N1CCC(n2cnnc2C2CC2)C1 (stereo not given)	-24%
Cc1nn(-c2ccccn2)c(C)c1[C@@H]1C=C[C@@H](NC(=O)NCc2ccccc2)C1	i
COCCN(C)C(=O)c1cn(C2CN(C(=O)NCc3ccc(C)cc3)C2)nn1	28%
O=C(c1nccc2ccccc12)N1CCC2(CC1)NCCc1c2[nH]c2ccccc12	4µM*
CC(=O)Nc1ccc(CN2CC[C@H](c3nnc(C)o3)C2)cc1	8%[44.1 µM]
CCOC(=O)Cn1c(=O)n(-c2cccc(Cl)c2)c2nc(-c3ccccc3Cl)nc(C(N)=O)c21	10µM*
c1ccc(-c2nc(-c3ccncc3)no2)c(OC2CCNC2)c1 (stereo not given)	13µM*
Cc1ccc(CN2C[C@@H]3C[C@H]2C(=O)N(CC2CC2)c2ccccc2O3)cc1	10µM*
Cc1ccc(C(=O)N2CCC3(CC2)CCN(Cc2cccs2)c2ccccc2O3)cc1	-17%
COc1ccc(-c2cc(-c3ccncc3)cn3cncc23)cc1	10µM*
CCc1nc(-c2nnn3c2COC(c2ccc(OC)cc2)C3)no1 (stereo not given)	i
